In the library only some 1.4% were active in any assay of this set; here they are far more common.
Vif-A3G inh = Vif-A3G binding inhibition | 410,000 tested, 0.076% active | HeLa A3G-eYFP + Vif (tagged APOBEC3G with the HIV-1 protein that degrades it), YFP fluorescence, overnight | Potency, µM (series often up to 46.1 µM), for inactives: top-dose activity, negative = active, hits mostly inhibitors | AID 602310; also: potency is read from the fitted curve at half-maximal effect; % is scaled to controls: 0 for no effect and ±100 for the full control effect; nearly all actives have a fitted effect of over 60% in size
Target sequence (Q9HC16 whole entry, looked up): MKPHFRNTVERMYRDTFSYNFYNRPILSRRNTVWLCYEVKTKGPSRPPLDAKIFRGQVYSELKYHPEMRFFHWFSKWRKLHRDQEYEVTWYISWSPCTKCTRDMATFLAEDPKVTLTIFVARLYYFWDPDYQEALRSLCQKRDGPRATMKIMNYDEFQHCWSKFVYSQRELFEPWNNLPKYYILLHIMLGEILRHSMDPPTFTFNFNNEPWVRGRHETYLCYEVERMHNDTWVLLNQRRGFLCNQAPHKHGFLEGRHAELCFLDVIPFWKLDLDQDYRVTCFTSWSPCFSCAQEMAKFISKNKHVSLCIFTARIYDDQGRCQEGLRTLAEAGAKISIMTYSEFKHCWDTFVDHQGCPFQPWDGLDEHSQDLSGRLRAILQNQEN
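Read-out is eYFP fluorescence (Ex 488/Em 500-530) from Vif-expressing HeLa A3G-eYFP cells; more signal means A3G escaped Vif-mediated degradation. Cells plated overnight, compound pinned in, incubated overnight at 37 deg C.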
12-LOX inh = blocks human arachidonate 12S-lipoxygenase | P18054 | purified 12hLO, xylenol orange hydroperoxide absorbance | Potency, µM (highest dose often 108 µM), inactives show at the highest dose activity change, negative = inhibition, most hits filed as inhibitors | 580,000 tested, 1.1% active | AID 1671190; also: potency is read from the fitted curve at half-maximal effect; % is scaled to controls: 0 for no effect and ±100 for the full control effect
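Purified human 12hLO (150 nM final) in 25 mM Hepes, 0.01% Triton X-100, pH 7.0 was preincubated 15 min at room temperature with compound. Then 40 uM arachidonic acid was added, 30 min. Hydroperoxide was read by Fe-XO absorbance ratio 573/405 nm.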
Vif-APOBEC3F blk = blocks the Vif interaction with APOBEC3F; 390,000 tested, 0.2% active; HeLa A3F-eYFP + Vif (tagged APOBEC3F with the HIV-1 protein that degrades it), YFP fluorescence increase; AID 602313; Potency, µM (series often up to 46.1 µM), without a hit: at the top dose activity, negative = active; also: potency is read from the fitted curve at half-maximal effect; % of control where 0% means no effect; nearly all actives have a fitted effect of over 65% in size
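HeLa cells stably expressing Vif plus C-terminally eYFP-tagged A3F were seeded, incubated overnight at 37 deg C, dosed with compound, incubated overnight again at 37 deg C. Yellow fluorescence (Ex 488/Em 500-530) reported blocked Vif-mediated A3F-eYFP degradation.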
PTAP TSG101 blk = blocks PTAP/TSG101 interaction to inhibit HIV-1 budding | Q99816 | Fluorescence polarization, FITC-PTAP peptide / Tsg101 binding | Potency, µM (series often up to 115 µM), inactives show top-dose activity change, negative = inhibition, usual class: inhibitors | 340,000 tested, under 10 active | AID 493005; active = well fitted inhibition curve with a large enough effect in the main read-out, with a control signal flat, not every such curve was filed as active; inconclusive = small, poorly fitted or top-dose-only effect, or effect the other way, or a change in a side signal; inactive = no such curve, though single readings can be large or run the other way; also: potency is read from the fitted curve at half-maximal effect; % of control where 0% means no effect
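Compounds were pin-transferred onto Tsg101 binding domain (10 uM final) in HEPES pH 7.5 buffer, then FITC-PTAP peptide was added at 50 nM final. After 20 min at RT, polarization reported peptide displacement across a qHTS concentration series.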
ASM inhibitor = inhibitors of human secretory acid sphingomyelinase; P17405; placental ASM, HMU-PC fluorogenic substrate, 60 min; Potency, µM (highest dose often 57.5 µM), inactives show top-dose activity change, negative = inhibition, usual class: inhibitors; 340,000 tested, 0.006% active; AID 504937; also: potency is read from the fitted curve at half-maximal effect
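qHTS format. ASM enzyme prepared from human placenta hydrolyses the fluorogenic substrate HMU-PC0 (9 uM final) over 60 min at 37 °C after a 10 min compound preincubation.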
Akt phos inh = Akt phosphorylation inhibition; Neuro2A IGF-stimulated pAkt S473 HTRF, 20 min; hits give low values; activity change, % for hits at 50 µM; 360,000 tested, 0.32% active; AID 651550; in the data active = activity change below about -80%; inconclusive = mostly about -51% to -80%; also: % is scaled to controls: 0 for no effect and ±100 for the full control effect
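Neuro2A cells in DMEM with 0.5% FBS, overnight at 37 deg C, given compound at single 50 µM final, then IGF (6 nM final) for 20 min at 37 deg C. Lysed; phospho-Akt Ser473 by HTRF after 24 h, 665/615 ratio.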
Starred values were filed as active, the others as inactive; i = inactive; ? = inconclusive; / = not tested or not shown; [ ] = remark or other dose. Unless noted, calls follow the shape of the dose curve; as a rule, active = well fitted curve in the direction sought with a large enough effect; inconclusive = small, poorly fitted or top-dose-only effect, or another doubt; inactive = no such curve, though single readings can be large; an effect the other way counts as inactive or inconclusive.

SMILES	Vif-A3G inh	12-LOX inh	Vif-APOBEC3F blk	PTAP TSG101 blk	ASM inhibitor	Akt phos inh
O=C(O)Cn1cc(C(=S)N2CCOCC2)c2ccccc21	-5%	10µM*	-22%	-3%	1%	i
COc1ccc(-c2c(-c3cc(OC)cc(OC)c3)n(C)c3ccc(Br)cc23)cc1	-3%	22%	0%	/	22%	i
Cc1ccc(C)c(C(C)NC(=S)NC2CCCCC2)c1 (stereo not drawn)	0%	45µM*	0%	-1%	3%	i
CCOc1cc(N2CCOCC2)c(OCC)cc1NC(=O)[C@H](C)N1C(=O)C2CC=CCC2C1=O (stereo partly drawn)	0%	0%	13%	2%	-1%	i
O=C(O)C1CSC2(c3ccc4c(c3)OCCO4)CCC(=O)N12 (stereo not drawn)	-3%	-29%	2%	0%	4%	-115%*
CN1C[C@@H](NC(=O)c2ccccn2)C[C@H]1c1nc(-c2ccc(OC(F)(F)F)cc2)no1	/	74%[176 µM]	/	/	/	/
CC(=O)c1cn(CC(=O)N2CCC(C(=O)O)CC2)c2ccccc12	/	6%	/	/	/	/
Cn1c(=O)c2cc(NC(=S)NC3CCCCC3)ccc2n1C/C=C/c1ccccc1	-2%	40µM*	/	/	/	i
CCS(=O)(=O)c1ccc(Cc2ccc(S(=O)(=O)CC)cc2)cc1	/	8.9µM*	/	/	/	/
CN1CCN(c2ncnc3scc(-c4ccccc4Cl)c23)CC1	5%	-14%	-4%	-1%	0%	i
CCCCc1c(C)nc2ccc(OC)cc2c1SCCC(=O)O	-1%	45µM*	-4%	-7%	6%	i
CC(C)c1ccc(NC(=S)NCCc2c[nH]c3ccccc23)cc1	-4%	35µM*	-3%	-3%	-9%	i
CSc1nnc(C)c(/C=C/NOCc2ccc(Cl)cc2)n1	0%	?	-1%	-5%	-23%	i
COc1ccccc1-c1[nH]nc2ncc(C(=O)NCC3CCOCC3)nc12	/	25%[176 µM]	/	/	/	/
Cc1[nH]c2ccccc2c1C(c1ccc(O)cc1)c1c(C)[nH]c2ccccc12	/	14µM*	/	/	/	/
O=C(Nc1ccc2c(c1)OCCO2)C1CCCN(S(=O)(=O)c2cccs2)C1 (stereo not drawn)	-3%	/	0%	-1%	-2%	-108%*
COc1cccc(/C=c2\s/c(=C/C(=O)c3ccc(C)cc3)[nH]c2=O)c1OC	-13%	-27%	?	-3%	-7%	i
COc1cccc(Cn2c3ccc(NC(=O)CCc4ccc(F)cc4)cc3c(=O)n2C)c1	4µM*	-17%	/	/	/	i
Cc1nc(-c2ccc(O)c(O)c2)cs1	-3%	7.1µM*	-6%	1%	1%	i
CCCN(C(=O)c1cccs1)c1nc(-c2ccccc2)cs1	/	20%	/	/	/	/
O=C(NC(=S)Nc1ccccc1N1CCN(C(=O)c2ccccc2)CC1)c1cccs1	0%	16µM*	0%	-4%	-5%	i
O=C(O)Cn1c2ccccc2c2nc3ccccc3nc21	?	/	8.9µM*	/	/	i
Cc1ccc2cc(CN(C(=O)c3ccco3)c3ccccc3)c(=O)[nH]c2c1	-10%	0%	8%	2%	-2%	i
CCNC(=O)NC(=O)CNc1ccccc1N(C)Cc1ccccc1	/	7.1µM*	/	/	/	/
Cc1cccc(N2CCN(CC(=O)NCC3CCCCC3)CC2)c1C	0%	0.89µM*	-16%	-2%	4%	i
O=C(Nc1ccccc1C(=O)O)c1cccc(NS(=O)(=O)c2ccc(Br)cc2)c1	0%	40µM*	6%	-5%	6%	i
O=c1cc(CSc2nnnn2-c2ccccc2)[nH]c2[nH]n(-c3ccccc3)c(=O)c12	0%	0%	-3%	-1%	2%	i
Cc1ccc(C)n1C1C(=O)N(C)c2ccccc21 (stereo not drawn)	/	-69%	/	/	/	/
